Nrf2 activator: qHTS of Nrf2 Activators. AID 624171, 2012. hit rate 0.31% among 410,000. AREc32 ARE-luciferase reporter (MCF7-derived line), luminescence, 24 h. Potency, µM (series often up to 46.1 µM), for inactives: top-dose activation, usual class: activators; also: potency is read from the fitted curve at half-maximal effect; % of control where 0% means no effect; nearly all actives have a fitted effect of over 65% in size
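Nrf2 activation is followed as ARE-luciferase induction in the AREc32 line after one day of compound treatment; luminescence is read with Steady-Glo.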
A549 tox: Nrf2 qHTS screen for inhibitors: counterscreen for cytotoxicity | A549 ARE-Fluc cells, CellTiter-Fluor viability, 18-24 h | AID 504648, 2011 | Potency, µM (series often up to 46 µM), for inactives: at the highest dose activity change, negative = cytotoxicity, most hits filed as inhibitors | hit rate 0.16% among 390,000; also: potency is read from the fitted curve at half-maximal effect; % is scaled to controls: 0 for no effect and ±100 for the full control effect
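A549 ARE_Fluc cells in 5% FBS OPTI-MEM were exposed to compounds in concentration-response for 18-24 h at 37 deg C. Viability was read by CellTiter-Fluor fluorescence (Ex 405/Em 525) after 30 min, before the luciferase read.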
ClpP mod: qHTS Assay for Activators of ClpP; hit rate 1.9% among 340,000; Potency, µM (series often up to 57.5 µM), for inactives: top-dose activity change, negative = active; ATP-dependent Clp protease proteolytic subunit (Bacillus subtilis (strain 168)), P80244; purified B. subtilis ClpP, FRET peptide cleavage, 20 min; active = well fitted falling curve with a large enough effect; inconclusive = small, poorly fitted or top-dose-only effect; inactive = no such curve, though single readings can be large or run the other way; also: potency is read from the fitted curve at half-maximal effect; the source files actives as falling curves though it sought activators and does not explain the sign; nearly all actives have a fitted effect of over 65% in size
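FRET quenching reversal measured ClpP activation: 10 microg/mL B. subtilis ClpP at pH 8 with the FRET-FV decapeptide, read at 430 nm after 320 nm excitation. The 20-min minus 0-min signal was scaled between DMSO/no-enzyme wells and ADEP (5.8 microM final).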
miR-21 reporter: qHTS Assay for Modulators of miRNAs and/orActivators of miR-21; HeLa miR-21 FLuc reporter, luciferase, 48 h; Potency, µM (series often up to 38.3 µM), inactives show top-dose activity change, positive = activation, most hits filed as activators; 340,000 tested, under 10 active;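 also: % of control where 0% means no effect; miR-21 action dims this reporter so a rising signal means less miR-21 action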
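HeLa cells stably expressing CMV-driven firefly luciferase with a downstream miR-21 binding sequence, endogenously expressing miR-21, were treated with titrations (up to about 40uM final) for 48 hours at 37 degree Celsius. Luciferase luminescence was read after lysis.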
TCR activator: Activators of T cell receptors: qHTS campaign; primary human leukocytes, anti-CD3, IL-2 HTRF, 48 h; Potency, µM (top dose mostly 9.22 µM), for the others: at the highest dose activation of IL-2 secretion, hits mostly activators; 330,000 tested, under 10 active; AID 504894, 2011; also: % of control where 0% means no effect
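IL-2 produced over 48 hr by a-CD3 bead-stimulated primary human leukocytes exposed to compounds was detected with a homogeneous time-resolved FRET immunoassay, 665nm acceptor signal after 320nm excitation.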
Nrf2 inh: Nrf2 qHTS screen for inhibitors | A549 ARE-Fluc reporter, luciferase luminescence, 18-24 h | Potency, µM (top dose mostly 46 µM), inactives show top-dose activity change, negative = inhibition, usual class: inhibitors | hit rate 2.1% among 360,000 | AID 504444, 2011; also: potency is read from the fitted curve at half-maximal effect; % is scaled to controls: 0 for no effect and ±100 for the full control effect; nearly all actives have a fitted effect of over 60% in size
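Nrf2 activity is the BugLite luminescence, read 15 min after reagent at room temperature, following CellTiter-Fluor cytotoxicity readout (30 min, 37C). Compound titrations were applied for 18-24 h to 5000 A549 ARE_Fluc cells/well in 5% FBS OPTI-MEM.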
* = called active by the depositor; u = inconclusive; x = no result shown; ! = not confirmed by another sample; [ ] = dose if it differs, or a comment. An excerpt weighted towards active compounds, which were near 3.7% of everything screened. Unless noted, calls follow the shape of the dose curve; as a rule, active = well fitted curve in the direction sought with a large enough effect; inconclusive = small, poorly fitted or top-dose-only effect, or another doubt; inactive = no such curve, though single readings can be large; an effect the other way counts as inactive or inconclusive.

SMILES	Nrf2 activator	A549 tox	ClpP mod	miR-21 reporter	TCR activator	Nrf2 inh
CC(=O)OCC(=O)[C@@]1(O)CCC2C3CCC4=CC(=O)CCC4(C)C3C(=O)CC21C (stereo partly specified)	1%	-7%	0%	2%	0%	2%
Cc1ccc2nc(-c3ccc(NC(=O)CCS(=O)(=O)c4ccccc4)cc3)sc2c1	0%	2%	x	11%	-1%[46.1 µM]	u
Cc1cc2nc(-c3ccco3)c(CC(C)(C)C)n2c(C)c1Br	29%	x	-4%	x	x	x
O=C(NC1CCC(O)CC1)C1CCN(S(=O)(=O)c2c(Cl)cccc2Cl)CC1 (stereo unspecified)	0%	5%	0%	x	-28%	-2%
O=C(NCc1ccccc1)C1=C[C@@H](C2CCCCC2)C[C@@H](OCCCCO)O1	8%	-6%	-2%	x	6%	-3%
CCN(Cc1ccccc1)c1ccc(/C=C/c2nccc3ccccc23)cc1	x	x	0%	x	x	x
Cc1ccc(Cn2ccsc2=NC(=O)COC(=O)c2ccc(NC(=O)CC#N)cc2)cc1	1%	-14%	-3%	x	0%	23µM*
COc1ccc(C(=O)C(C)Oc2cccc(NC(=O)c3cccc([N+](=O)[O-])c3)c2)cc1 (stereo unspecified)	0%	-9%	-12%	1%	1%	26µM*
O=C(COc1cccc(Br)c1)N/N=C1\CCSC1	2%	-10%	22µM*	-3%	2%	10%
COCCCn1c(=NC(=O)c2ccncc2)c(C#N)cc2c(=O)n3cccc(C)c3nc21	0%	15%	0.71µM*	0%	-7%	-11%
C=C1C(=O)CC2=C1[C@](Cc1ccc(F)cc1)(C(=O)OC)N(C(=O)c1ccccc1)C2	u	x	-1%	x	x	x
ON=C1c2cc(OCCN3CCCCC3)ccc2-c2ccc(OCCN3CCCCC3)cc21	23%	u	0%	-17%	-5%	2%
CCOC(=O)c1c(C)[nH]c(C)c1S(=O)(=O)N(C)CC(=O)N1CCN(c2cccc(C)c2C)CC1	3%	-1%	-1%	15%	x	0%
Cc1cc(C(=O)CSc2nc3ccccc3o2)c(C)n1CC1CCCO1 (stereo unspecified)	5%	-18%	28µM*	-35%	-5%	-8%
CCOc1cc(S(=O)(=O)N(Cc2ccccc2)Cc2ccccc2)c(OCC)cc1-n1cnnn1	0%	-7%	28µM*	-4%	x	-4%
COc1ccc(NC(=O)C23CC4CC(C2)CC(c2ccc(C)cc2)(C4)C3)cc1	4%	-18%	-15%	12%	0%[46.1 µM]	16µM*
O=C(NCCc1csc(-c2ccc(C(F)(F)F)cc2)n1)c1cccs1	0%	-2%	-11%	8%	-5%	26µM*
Cc1cc(C)cc(N2C(=O)N(Cc3cccc(F)c3)c3ccccc3S2(=O)=O)c1	0%	2%	0%	11%	x	x
Clc1cccc(Cl)c1C1Nc2cccc3cccc(c23)N1	u	u	x	21%	7%	9.2µM*
Clc1cccc(-c2ccnc3nc(-n4cccc4)nn23)c1	u	14%	-5%	-8%	0%	x
COc1ccc(/C=C/c2nnc(NC(=O)COc3ccc(C)cc3)s2)cc1	2%	-4%	16µM*	-11%	-1%[46.1 µM]	6%
COc1ccc(NS(=O)(=O)c2ccc(C)c(C(=O)N(C)CCc3ccc(OC)c(OC)c3)c2)cc1	-1%	-29%	0%	x	-3%	21µM*
CC(=O)N1CCc2c(sc3c2c(=O)n(Cc2ccccc2)c(=O)n3Cc2ccc(Cl)cc2)C1	0%	3%	1%	1%	x	14%
Cc1cnc(C(=O)OCC(=O)Nc2ccccc2-c2ccccc2)cn1	-1%	-7%	0%	x	7%	4%
CC(C)(C)OC(=O)N(CCc1ccccc1)Cc1ccccc1OCc1cccc(NC(=O)C2CC2)c1	5%	-11%	-6%	x	-3%	21µM*
SMILES	Nrf2 activator	A549 tox	ClpP mod	miR-21 reporter	TCR activator	Nrf2 inh
COC1=C(Nc2ccc(O)cc2)C(=O)c2ccccc2C1=O	0%	u	-1%	-2%	-3%[46.1 µM]	23µM*
COC(=O)c1cnc(NC(=O)C2(C)CCN2C(=O)C(C)C)s1 (stereo unspecified)	0%[9.22 µM]	x	-1%	x	x	x
CCc1ccc(S(=O)(=O)c2cn(CC)c3cc(N4CCCCC4)c(F)cc3c2=O)cc1	-1%	-5%	25µM*	-5%	x	-26%
CCCC(NC(=O)CCl)c1ccccc1 (stereo unspecified)	u	-18%	-1%	26%	1%[46.1 µM]	u
O=C(c1[nH]nc2c1CCc1ccccc1-2)N1CCN(Cc2ccc3c(c2)OCO3)CC1	1%	-17%	2%	2%	-5%	15µM*
COc1cc(-c2ccc3c(=O)c4ccccc4sc3c2)cc(OC)c1OC	u	1%	-22%	x	3%	-27%
CC1(C)CC(n2c(NCCO)nc3c(c2=O)C2(CCCC2)Cc2ccccc2-3)CCO1 (stereo unspecified)	4%	-18%	32µM*	1%	1%	u
COc1ccc(-n2nnnc2SCC(=O)Nc2nc3c(s2)CCCC3)cc1	0%	-15%	3%	5%	-5%	16µM*
CC(C)CC(NC(=O)c1ccc(Cl)cc1)C(=O)OCc1cc([N+](=O)[O-])cc2c1OCOC2 (stereo unspecified)	0%	5%	22µM*	-11%	-1%[46.1 µM]	5%
O=S1(=O)CC(N2CCCC2)CN1Cc1cn(Cc2cccc(C(F)(F)F)c2)nn1 (stereo unspecified)	0%	x	0%	x	x	x
C=CCn1c(SCc2csc(C)n2)nc2sc3c(c2c1=O)CCCC3	0%	-14%	-2%	14%	-2%	26µM*
COc1ccc2c(C)cc(N3CCN(c4ccc(F)cc4)CC3)nc2c1	5%	12%	28µM*	1%	-2%	10%
Cc1ccc(S(=O)(=O)N(C)c2ccc(OCC(=O)Nc3cc(C(=O)O)ccc3Cl)cc2)cc1	-1%	-11%	2%	x	-1%	1%
Cc1ccc(/C=C/c2onc(C)c2S(=O)(=O)N2CCC(C(=O)N3CCOc4ccc(C)cc43)CC2)cc1	0%	7%	-18%	0%	x	x
CCN1CCc2c(OCC(=O)N3N=C(c4cccs4)CC3c3ccc(F)cc3)cccc2C1=O (stereo unspecified)	1%	-22%	7.9µM*	-14%	-5%[46.1 µM]	23µM*
Cn1c(=O)n(C)c2cc(NS(=O)(=O)c3ccccc3)ccc21	17%	1%	3%	-6%	6%	u
O=C(c1ccc2nc3ccccc3c(=O)n2c1)N1CCN(Cc2ccc3c(c2)OCO3)CC1	1%	4%	20µM*	-20%	x	x
CCOC(=O)c1sc(NC(=O)c2ccc(S(=O)(=O)N3CCOCC3)cc2)nc1-c1ccccc1	1%	-6%	-3%	5%	0%[46.1 µM]	21µM*
Cc1c(CC(=O)NCCc2ccccc2)c(=O)oc2c(C)c3occ(C(C)(C)C)c3cc12	-1%	-14%	32µM*	-1%	x	3%
Cc1ccc(N(C(=O)Cn2nnc3ccccc32)C(C(=O)NCc2ccco2)c2cccnc2)cc1 (stereo unspecified)	4%	-3%	1%	-9%	-13%	x
N=c1c2c(-c3ccccc3)c(-c3ccccc3)n(Cc3ccco3)c2ncn1Cc1ccccc1	0%	5%	-3%	u	-1%	12%
CN(C)CCCNc1cc(-c2ccccc2)nc2cc(-c3cccc(F)c3)nn12	-5%	8%	4%	u	2%	u

Assay outcomes as filed in PubChem BioAssay.
